In the library only some 4.3% were active in any assay of this set; here they are far more common.
GRIN3A LBD mod – binders of NR3A ligand-binding domain, primary screen, biophysical, differential scanning fluorimetry, uHTS. NR3A LBD differential scanning fluorimetry, Tm shift; 0% = protein alone, 100% = glycine-bound protein. Tm shift relative to glycine control, % at 25 µM. Glutamate receptor ionotropic, NMDA 3A (GRIN3A) ligand-binding domain. hit rate 2.5% among 340,000;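 active = melting temperature shift of at least 10% of the positive control shift, at one fixed dose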
sPLA2-III inh – human group III sPLA2 inhibitors, primary screen, biochemical, QFRET, BODIPY PC-A2 liposome substrate | QFRET BODIPY PC-A2 liposome hydrolysis, fluorescence | hit rate 0.56% among 370,000 | inhibition, % at 12.2 µM;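 active = inhibition above mean plus 3 SD of compounds lying within the high and low control bounds, cut at about 19% in these data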;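 note: 0% = median of test compound wells and 100% = no enzyme DMSO wells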
FAS TE block – FAS thioesterase domain inhibitors, primary screen, biochemical, fluorescence intensity, uHTS; recombinant FAS-TE, OMFH fluorogenic substrate, fluorescence endpoint; hit rate 0.67% among 360,000; Fatty acid synthase (Homo sapiens), P49327; inhibition, % at 15 µM;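 active = compounds whose normalised, plate-corrected inhibition of enzyme fluorescence in the single-dose primary screen is 50% or more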;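 note: 0% = DMSO with enzyme and 100% = substrate without enzyme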
ADAM17 inh – ADAM17 inhibitors, primary screen, biochemical, QFRET; hit rate 0.83% among 370,000; recombinant ADAM17, EDANS/DABCYL FRET peptide cleavage; Disintegrin and metalloproteinase domain-containing protein 17 (Homo sapiens), P78536; inhibition, % at 6.95 µM;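 active = inhibition above the mean of compounds lying between control limits plus 3 SD, set per campaign, cut at about 8.5% in these data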;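 note: 0% = DMSO-only wells as the low control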
Target sequence (P78536 215-824 limits assumed): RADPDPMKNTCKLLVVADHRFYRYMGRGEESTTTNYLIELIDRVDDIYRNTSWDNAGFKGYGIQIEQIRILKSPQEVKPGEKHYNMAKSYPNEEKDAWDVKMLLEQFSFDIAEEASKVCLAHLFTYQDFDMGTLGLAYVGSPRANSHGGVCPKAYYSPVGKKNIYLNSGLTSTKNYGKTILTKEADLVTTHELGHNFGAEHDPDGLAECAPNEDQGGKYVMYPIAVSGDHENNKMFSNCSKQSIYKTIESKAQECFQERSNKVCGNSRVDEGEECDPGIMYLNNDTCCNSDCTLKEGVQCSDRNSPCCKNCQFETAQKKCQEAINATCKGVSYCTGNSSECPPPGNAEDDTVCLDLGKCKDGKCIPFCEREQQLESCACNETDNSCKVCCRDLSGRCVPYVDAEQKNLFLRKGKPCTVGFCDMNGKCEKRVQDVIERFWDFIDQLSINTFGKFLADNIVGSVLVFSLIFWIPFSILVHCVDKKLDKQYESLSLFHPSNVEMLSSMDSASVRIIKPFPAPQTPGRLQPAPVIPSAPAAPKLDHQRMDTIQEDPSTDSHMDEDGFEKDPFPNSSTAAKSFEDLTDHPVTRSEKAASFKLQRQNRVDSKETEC
ADAM10 inh – human ADAM10 inhibitors, primary screen, biochemical, QFRET, HTS | recombinant ADAM10, EDANS/DABCYL FRET peptide cleavage, 3 h | hit rate 0.62% among 370,000 | AID 720582, 2013 | inhibition, % at 7 µM;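 active = inhibition above a per-campaign cutoff equal to the mean of compounds falling between control-based bounds plus 3 SD, cut at about 20% in these data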;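 note: 0% = DMSO wells while the 100% control is not disclosed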
The depositor's hits bear a star; / = no result shown.

SMILES | GRIN3A LBD mod | sPLA2-III inh | FAS TE block | ADAM17 inh | ADAM10 inh
CCO[C@@H]1OC(C(=O)N2CCN(Cc3ccccc3)CC2)=C[C@H](c2cn(C(C)=O)c3ccccc23)[C@H]1CCCO | 12* | -22 | 8 | 0 | 7
CCOC(=O)c1ccc(NC(=S)Nc2cccc(C)n2)cc1 | 2 | 3 | -6 | -2 | -4
CCc1nn(CCCC(=O)NCc2ccc(OC(C)C)cc2)c(=O)c2cc3occc3n12 | 16* | -1 | 9 | -1 | -8
COC(=O)CCC1NC(=O)C(Cc2c[nH]c3ccccc23)NC(=O)C2CC(=O)OC(C)C(NC(=O)C(C)NC(=O)C3CCCN3C(=O)C3CCCN3C(=O)C(C)NC(C)=O)C(=O)NC(CC(C)C)C(=O)NC(CCCCNC(=O)CCC(C(=O)NC(Cc3ccc(O)cc3)C(=O)O)NC1=O)C(=O)NC(Cc1c[nH]c3ccccc13)C(=O)N1CCCC1C(=O)NC(CO)C(=O)N2 (configuration not stated) | / | -5 | / | -1 | -9
Cn1nc(C(=O)N2CCN(S(=O)(=O)c3ccccc3)CC2)c2ccccc2c1=O | 12* | 1 | -9 | 2 | 10
Cc1ccc(CSc2nnc(-c3n[nH]c4c3CCC4)n2N)cc1 | / | 6 | / | 1 | -8
COc1ccc(C(=O)Nc2ccc(NC(=O)c3ccccc3)cc2)cc1S(=O)(=O)N1CCOCC1 | 32* | -2 | -4 | 0 | -8
O=S1(=O)c2c(F)cccc2OC(COc2ccccc2)CN1CCc1ccc(F)cc1 (configuration not stated) | -7 | -9 | 28 | 3 | 9
Cc1ccc(COc2cccc3c2CCN(Cc2ccc(F)cc2)C3=O)cc1 | 0 | -19 | 32 | 3 | 0
COc1cc(OC)cc(C(=O)NCC(=O)NCCN2C(=O)S/C(=C\c3ccccc3Cl)C2=O)c1 | -1 | -3 | 23 | 0 | 2
COCCCNC(=O)c1ccc2c(c1)NC(=O)C(C)(C)O2 | / | 5 | / | -19 | -5
Cn1ncc(Cl)c1C(=O)N1CCOCC1 | 1 | 1 | -11 | -1 | 6
CCCCNC(=O)c1onc(CSc2ccc(OC)cc2)c1C(=O)O | 12* | 4 | -3 | -3 | 3
COc1ccccc1CC(=O)N1CCC(n2nccc2NC(=O)C2CCOC2)CC1 (configuration not stated) | 10* | 7 | -3 | -2 | 4
COc1cc(F)ccc1Oc1cccc2c1S(=O)(=O)N([C@H](C)c1ccccc1)C[C@@H](COCc1ccccc1)O2 | / | 2 | / | -1 | -2
CC(C)[C@H](NC(=O)[C@@H]1CCCN1)C(=O)N1CCC2CCN(S(=O)(=O)c3ccccc3)CC21 (some centres not stated) | / | -1 | / | -1 | -5
CC(=O)Nc1ccc(NC(=O)/C=C/c2ccc(Cl)cc2)cc1 | 13* | 3 | 0 | -7 | 1
Cn1nc(C(F)(F)F)c2cc(C(=O)Nc3ccc(C(F)(F)F)cc3)sc21 | 15* | -1 | 35 | 0 | 1
COc1ccc(OC)c(S(=O)(=O)N2CCC(C(=O)NCCc3ccc(OC)c(OC)c3)CC2)c1 | 11* | -3 | -7 | -2 | 4
CCOC(=O)C(NC(=O)CCC(=O)Nc1ccc(S(N)(=O)=O)cc1)C(O)c1ccccc1 (configuration not stated) | 13* | / | / | / | /
CCN1C2=NCCCN2c2ccccc21 | 11* | 7 | -6 | 1 | 10
N#C/C(=C/c1ccc(O)c(O)c1)c1nc2ccccc2[nH]1 | 19* | 12 | -5 | -18 | -17
CCC(=O)Nc1ccc(Cl)c(NC(=S)NC(=O)c2cc3ccccc3o2)c1 | 25* | 2 | -11 | -3 | -4
COc1ccc(S(=O)(=O)N2CCCCCC2)c2ccccc12 | / | -1 | / | 4 | 9
CCc1ccccc1NC(=O)CN1CCN(C(=O)CN2C(=O)NC3(CCCC3)C2=O)CC1 | 0 | 11 | -7 | -4 | -14
O=C(c1ccc2c(c1)C(=O)NC2=O)c1ccc2c(c1)C(=O)NC2=O | / | 14 | / | -2 | -14
CN1CCC(N(C)S(=O)(=O)c2ccc(NC(=O)COc3cccc(C(F)(F)F)c3)cc2)CC1 | 1 | -28 | -5 | 0 | -11
NC(=O)[C@@H]1CC2(CC(c3cccc(NC(=O)COc4ccc(Cl)cc4)c3)=NO2)CN1C(=O)COc1ccc(Cl)cc1 (some centres not stated) | 23* | -37 | 39 | 3 | 8
